# Screening data deposited in PubChem by National Center for Advancing Translational Sciences (NCATS).
# An excerpt weighted towards active compounds, which were near 1.2% of everything screened.
# Pin1 inhibitor: inhibitors of human Pin1. Q13526. Potency, µM (highest dose often 115 µM), hits mostly inhibitors. actives 0.009% (n = 390,000). Pin1 FP peptide displacement, HiFluor488, 10 min; active = well fitted inhibition curve with a large enough effect in the polarisation, with a control signal flat, not every such curve was filed as active; inconclusive = small, poorly fitted or top-dose-only effect, or effect the other way, or a change in a side signal; inactive = no such curve, though single readings can be large or run the other way; the % refers to the polarisation
# Target sequence (Q13526 whole entry, looked up): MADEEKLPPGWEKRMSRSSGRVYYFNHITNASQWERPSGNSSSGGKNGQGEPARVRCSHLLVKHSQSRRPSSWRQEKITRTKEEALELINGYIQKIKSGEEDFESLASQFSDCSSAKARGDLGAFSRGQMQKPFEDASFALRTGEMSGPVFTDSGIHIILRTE
# RGS12 GoLoco inh: blocks human Gai1 binding to RGS12 GoLoco peptide, red readout. P63096. Gai1:RGS12 GoLoco peptide FP, rhodamine, 10 min. Potency, µM (doses to about 61.6 µM), hits mostly inhibitors. actives 0.44% (n = 230,000); active = well fitted inhibition curve with a large enough effect, not every such curve was filed as active; inactive = no such curve, though single readings can be large or run the other way; note: nearly all actives have a fitted effect of over 30% in size
# Tb PGK inh: blocks T. brucei phosphoglycerate kinase | actives 0.043% (n = 380,000) | PGK/GAPDH coupled, Kinase-Glo luminescence, 60 min | P07378 | Potency, µM (highest dose often 57.5 µM), actives largely listed as inhibitors; note: nearly all actives have a fitted effect of over 60% in size
#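 Luminescent ATP detection (Kinase-Glo Plus) follows a 60-minute room-temperature incubation, with wells lacking PGK as controls. Buffer: 100 mM TEA (pH 7.6), 5 mM MgCl2, 0.01% Tween-20. Coupling enzyme GAPDH (100 nM final) supplies unstable 1,3-BPG in-well.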
# PI4K2A inh: blocks human PI4K2A kinase activity. Q9BTU6. purified PI4K2A, ADP-Glo luminescence, 1 h; active compounds read low. activity change, negative = inhibition, % at 76.9 µM. actives 0.13% (n = 420,000). AID 1346378; in the data active = activity change below about -50%; inconclusive = mostly about -30% to -49%
# Target sequence (Q9BTU6 whole entry, looked up): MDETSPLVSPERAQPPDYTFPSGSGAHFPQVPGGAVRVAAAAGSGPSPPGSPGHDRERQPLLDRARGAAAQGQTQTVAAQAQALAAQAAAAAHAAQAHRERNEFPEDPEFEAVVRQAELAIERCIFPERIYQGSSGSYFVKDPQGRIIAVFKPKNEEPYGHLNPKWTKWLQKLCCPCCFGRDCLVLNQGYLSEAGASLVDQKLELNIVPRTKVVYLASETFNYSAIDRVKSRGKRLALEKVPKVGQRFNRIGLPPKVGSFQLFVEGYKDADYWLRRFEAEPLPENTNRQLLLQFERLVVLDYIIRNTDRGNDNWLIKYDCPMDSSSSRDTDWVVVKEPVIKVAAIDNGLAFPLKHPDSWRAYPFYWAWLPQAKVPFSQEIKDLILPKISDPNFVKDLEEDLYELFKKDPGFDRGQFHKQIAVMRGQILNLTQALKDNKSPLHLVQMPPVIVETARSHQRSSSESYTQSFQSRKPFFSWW
#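 In this quantitative HTS, ADP production by PI4K2A was quantified luminescently after 1 h at ambient temperature; 100 microM adenosine served as plate-quality control.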
# GCN5L2 inh: blocks human GCN5L2 histone acetyltransferase; AID 504327; Potency, µM (doses to about 58.9 µM), actives largely listed as inhibitors; actives 0.21% (n = 390,000); GCN5L2 HAT assay, ThioGlo1 CoA-SH fluorescence
#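 GCN5L2 (20nM final) in 50mM HEPES, 0.1mM EDTA pH 7.5, 0.01% Tween-20 was preincubated 15 min at room temperature with compound, then given ThioGlo1 (50uM), H3(1-25) peptide (75uM) and acetyl-CoA (70uM); CoA-thiol fluorescence (Ex340/Em540) was read at 0 and 20 min.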
# PI5P4K alpha inh: inhibitors of human PI5P4K alpha. P48426. PI5P4Kalpha enzyme, ADP-Glo luminescence, 60 min; active compounds read low. max response, %. actives 1.2% (n = 330,000). AID 652105; active = max response of -50% or lower; inconclusive = between -30% and -50%; inactive = -30% or higher; note: value at the top dose of about 77 µM
#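 Reactions run in 0.038 M HEPES pH 7.4, 0.28 mM EGTA, 0.1% CHAPS and 5% DMSO, with PI5P4Kalpha, substrate, compound and 5 microM ATP final, one hour at room temperature. Readout is ADP-Glo luminescence.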
# A number is an active result; n = inactive; u = inconclusive; x = not tested or not shown; ! = not confirmed by another sample; [ ] = another dose, or the depositor's remark. Unless noted, calls come from the whole dose curve; as a rule, active = well fitted curve in the direction sought with a large enough effect; inconclusive = small, poorly fitted or top-dose-only effect, or another doubt; inactive = no such curve, though single readings can be large; an effect the other way counts as inactive or inconclusive.
SMILES,Pin1 inhibitor,RGS12 GoLoco inh,Tb PGK inh,PI4K2A inh,GCN5L2 inh,PI5P4K alpha inh
O=[N+]([O-])c1ccc(-c2[se]c3ccccc3c2I)cc1,x,n,x,x,25.1µM,x
O=C(N/N=C/c1c(O)n(C2CCCCC2)c(=S)[nH]c1=O)c1ccccc1,n,x,n,n,n,n
COc1ccc(N2C(=O)/C(=C/c3ccc(OC)c(OC)c3)C(=O)NC2=S)cc1,n,x,n,n,n,-54
O=c1c(O)c(-c2ccc(O)c(O)c2)oc2cc(O)cc(O)c12,u,n,u,n,n,-84
COC(=O)COc1ccc(/C=C2\C(=O)NC(=S)N(c3ccc(C)cc3)C2=O)cc1OC,u,x,n,n,n,-54
CCCCN1C(=O)/C(=C/c2ccc(N(C)C)cc2)C(=O)N(Cc2ccco2)C1=O,u,n,n,n,u,-64.3
COc1ccc(CN2C(=O)NC(=O)/C(=C/c3ccc(OC)c(OC)c3OC)C2=O)cc1,n,n,n,n,n,n
O=C1NC(=O)N(CCC2=CCCCC2)C(=O)/C1=C/c1ccc(O)cc1,n,n,n,n,n,u
CN(C)C(=S)SC(=S)N(C)C,x,n,x,n,u,x
COc1cc(CCN)c(OC)c(OC)c1,x,n[14.2 µM],x,x,x,x
C[N+]1(C)CCN(c2ccccc2)CC1,n,28.2µM!,n,n,u,n
COc1cc(C)cc(CN2CC=C(c3ccccc3)CC2)c1O,n,n,n,n,n,n
CCN1C(=O)C(=C2C=C(C)OC(C)=C2)C(=O)N(CC)C1=S,n,n,n,n,n,n
COc1cc(/C=C2\C(=O)NC(=O)N(CCc3ccc(F)cc3)C2=O)ccc1O,u,n,n,-53.4,n,-77.8
O=C(NC1CONC1=O)OCC(Cl)(Cl)Cl (stereo not drawn),n,n,x,n,n,n
CC(=O)C1C(N2CC2)CC2C3CCC4=CC(=O)CCC4(C)C3CCC21C (stereo not drawn),n,x,n,n,x,n
Cc1ccccc1N1C(=O)NC(=O)/C(=C\c2cc(Br)c(N3CCOCC3)o2)C1=O,u,n,n,n,n,-75.0
CCCCn1c(O)c(/C=N/NC(=O)c2ccncc2)c(=O)[nH]c1=O,n,n,n,n,n,-65.4
COc1ccc2cc1Oc1ccc(cc1)C[C@H]1c3cc(c(OC)cc3CCN1C)Oc1c(OC)c(OC)cc3c1[C@H](C2)N(C)CC3,n,n,n,n,n,n
O=[N+]([O-])c1ccc(C(c2ccc([N+](=O)[O-])cc2)c2ccc([N+](=O)[O-])cc2)cc1,u,x,n,n,x,n
O=C(N/N=C/c1c(O)n(C2CCCCC2)c(=S)[nH]c1=O)c1ccccc1O,n,x,n,n,u,u
N=C1c2ccccc2CN1CC(=O)c1ccccc1,n,n,n,n,n,n
Nc1ccc(-c2ccc(N)cc2)cc1,n,n,n,n,x,n
O=C1NC(=O)N(c2ccc(Br)cc2)C(=O)/C1=C/c1ccsc1,u,n,n,n,n,n
COP(=S)(OC)Oc1ccc(Sc2ccc(OP(=S)(OC)OC)cc2)cc1,u,x,n,n,u,-64.3
SMILES,Pin1 inhibitor,RGS12 GoLoco inh,Tb PGK inh,PI4K2A inh,GCN5L2 inh,PI5P4K alpha inh
O=C1C=C(N2CC2)c2ccccc2C1=O,x,x,n,u,x,-66
Cn1cccc1/C=C1/C(=O)NC(=S)N(Cc2ccc(F)cc2)C1=O,x,n,n,n,n,-94.4
CC[N+](CC)(CC)CCOc1cccc(OCC[N+](CC)(CC)CC)c1OCC[N+](CC)(CC)CC,n,10µM,n,n,13µM,n
Cc1cc(C=C2C(=O)NC(=S)NC2=O)c(C)n1-c1ccc2c(c1)OCO2,n,n,n,n,n,-71.8
ClC1=C(Cl)C2(Cl)C3C(Cl)C(Cl)CC3C1(Cl)C2(Cl)Cl (stereo not drawn),x,n,x,x,x,x
CCCCCCCCCCCC[N+](C)(C)CCOc1ccccc1,x,n,x,n,n,x
O=c1[nH]sc2cc(F)ccc12,n,n,n,n,4.47µM,-81.7
Cc1ccccc1O,n,n,n,n,n,n
CC12CCC3c4ccc(OP(=O)(N5CC5)N5CC5)cc4CCC3C1CCC2=O (stereo not drawn),n,x,n,n,x,n
Nc1ccc2nonc2c1[N+](=O)[O-],x,14µM,n,n,n,n
C=CCc1cc(C=C2C(=O)NC(=O)NC2=O)cc(OC)c1OCc1ccc(C(=O)O)cc1,n,n,n,u,n,-62
COc1cccc(N2C(=O)NC(=O)/C(=C/c3ccc4c5c(cccc35)CC4)C2=O)c1,x,n,x,x,n,x
Cn1cccc1/C=C1/C(=O)NC(=O)N(Cc2ccc(F)cc2)C1=O,n,n,n,n,n,-65.4
CCN1C(=O)CC(=O)N(CC)C1=S,x,x,n,n,x,-55
CCCCCc1cc(O)c2c(c1)OC(C)(C)[C@@H]1CCC(C(=O)O)=C[C@H]21,x,n,x,x,u,x
C[N+]12CCC(CC1)C(C(O)(c1cccc(Cl)c1)c1cccc(Cl)c1)C2 (stereo not drawn),n,n,n,n,n,n
CCOC(=O)[C@]12Cc3cc(C)ccc3[C@H]1N(C)C(=O)c1cc(OC)ccc12,x,x,x,n,x,n
CCn1c(O)c(/C=N/NC(=O)c2ccncc2)c(=O)[nH]c1=S,u,n,n,n,n,n
O=C(Nc1ccc(Oc2ccc(Cl)cc2)c(Cl)c1)c1cc(I)cc(I)c1O,u,x,n,n,25.1µM,-54.6
O=c1[nH]c(=O)c2ccccc2o1,u,x,n,n,n,n
O=C(N/N=C/C1C(=O)NC(=S)N(c2ccccc2)C1=O)c1cc(Br)c(O)c(Br)c1 (stereo not drawn),n,n,n,n,n,-95.6
CCC(C)c1ccc(N2C(=O)NC(=O)/C(=C/c3cccn3CCOc3ccc(C)cc3)C2=O)cc1 (stereo not drawn),u,n,n,n,n,-58.0
Cn1cccc1/C=C1\C(=O)NC(=O)N(Cc2ccccc2)C1=O,u,n,n,n,n,-57.7
C=CCNC(=S)/N=C/c1c(O)[nH]c(=O)[nH]c1=O,u,n,n,n,n,-51.9
Oc1cccc[c]1[Hg][Cl],x,x,x,x,0.0891µM,x
CC[C@@]1(O)C(=O)OCc2c1cc1n(c2=O)Cc2cc3cc(O)ccc3nc2-1,x,n,x,x,u,x
CC(Cc1ccc(O)cc1)NCC(O)c1ccc(O)c(O)c1 (stereo not drawn),x,x,u,n,x,-58.8
O=C1NC(=O)N(CCC2=CCCCC2)C(=O)/C1=C/c1cccs1,n,n,n,n,n,-63.4
Cc1ccccc1N1C(=O)NC(=O)/C(=C/c2ccc(N3CCOCC3)o2)C1=O,u,n,n,n,n,n
